# Screening data from PubChem.
# An excerpt weighted towards active compounds, which were near 2.5% of everything screened.
# Nox1 inhibitor: human Nox1 inhibition | Q9Y5S8 | HT29 cells, luminol chemiluminescence ROS | inhibition, % at 6.7 µM | hit rate 0.81% among 16,000 | AID 1792
# Target sequence (Q9Y5S8 whole entry, looked up): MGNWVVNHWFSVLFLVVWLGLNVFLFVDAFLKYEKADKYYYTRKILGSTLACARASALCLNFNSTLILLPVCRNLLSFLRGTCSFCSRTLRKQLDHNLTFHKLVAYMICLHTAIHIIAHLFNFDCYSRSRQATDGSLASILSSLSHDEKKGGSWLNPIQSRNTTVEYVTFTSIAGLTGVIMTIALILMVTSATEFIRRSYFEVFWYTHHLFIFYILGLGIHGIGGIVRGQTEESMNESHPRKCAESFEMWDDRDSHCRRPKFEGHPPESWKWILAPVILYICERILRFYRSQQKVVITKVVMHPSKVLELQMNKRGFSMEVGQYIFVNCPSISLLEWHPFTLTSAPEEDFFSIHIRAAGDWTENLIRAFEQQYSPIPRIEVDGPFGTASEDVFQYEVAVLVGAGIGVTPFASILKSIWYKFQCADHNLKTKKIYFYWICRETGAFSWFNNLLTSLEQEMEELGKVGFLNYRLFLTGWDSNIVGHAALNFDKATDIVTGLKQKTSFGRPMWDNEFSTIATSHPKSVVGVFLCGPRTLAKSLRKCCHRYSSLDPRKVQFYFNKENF
# luminol inh ctr: luminol signal inhibition, Nox1 inhibitor counter-screen | HRP/luminol/H2O2 chemiluminescence counterscreen | inhibition, % at 6.7 µM | hit rate 0.4% among 16,000 | AID 1823; note: reference of the scale not given here
# PME-1 Maybr inh: PME-1 (human) inhibition, Maybridge primary screen. Q9Y570. recombinant PME-1, FP-Rh probe fluorescence polarization. inhibition, % at 9 µM. hit rate 0.5% among 16,000. AID 2291; in the data active = inhibition above about 30%
# KOR antag MB: blocks the human kappa opioid receptor, Maybridge compounds; inhibition, % at 9 µM; OPRK1 cells, antagonist mode, fluorescence readout; P41145; hit rate 0.4% among 16,000; AID 652031; in the data active = inhibition above about 50%
# NOTCH agonist: NOTCH pathway agonism. AID 434982. activation, % at 2.5 µM. NOTCH signaling luciferase reporter cells, luminescence. hit rate 0.4% among 15,000; in the data active = activation above about 2.2%
# Numbers stand for hits; i = inactive; nt = no result shown. Cut-off read from the data, not from the text of the source, unless noted: active = inhibition above about 75%; inactive = the rest.
SMILES,Nox1 inhibitor,luminol inh ctr,PME-1 Maybr inh,KOR antag MB,NOTCH agonist
Cc1[nH][nH]c(=O)c1N=Nc1ccc(Br)cc1,i,i,i,i,i
C=CCn1c(-c2sc3nnc(-c4ccccc4)c(-c4ccccc4)c3c2N)n[nH]c1=S,i,i,i,57.2,i
Fc1ccc2c(c1)/C(=N\Nc1cc(C(F)(F)F)ccc1Cl)CCO2,i,i,i,i,i
COC(=O)c1sccc1-c1ccc(CN2CCCc3cc(OC)ccc32)o1,94,i,i,i,i
O=[N+]([O-])c1ccc(N/N=C2\CCOc3ccc(F)cc32)cc1,i,i,i,50,i
CCCN=C(C)c1c(O)cc(C)oc1=O,i,i,i,i,i
O=S(=O)(Nc1ccc(N2CCCCC2)cc1)c1ccccc1,100.8,i,i,i,i
COc1cc(C=Nc2ccc(C)c(C)c2)cc(OC)c1OC,i,i,i,i,i
O=C1NC(c2ccc([N+](=O)[O-])o2)Nc2sc3c(c21)CCCC3 (configuration not stated),i,i,i,i,i
O=C(c1cnn(-c2ccc(Cl)cc2)c1C(F)(F)F)N1CCN(c2ncnc3ccsc23)CC1,i,i,i,80.5,i
Cc1cc(/C=N\NC(=O)CCc2ccc(O)cc2)c2c(C)ccc(C(C)C)cc1-2,i,i,49,i,i
CC(=O)NC(=O)/C(C#N)=N\O,i,i,i,i,i
Cc1ccc(NNC(=O)c2ccccc2)c(C)c1,i,i,i,i,nt
O=C(Cc1csc2ccccc12)Nc1ccc(F)cc1,i,i,57.9,i,i
COC(=O)C1=C(C)Nc2[nH]ncc2C1c1ccccc1 (configuration not stated),i,i,43,i,i
COc1ccc2c(c1)CCCN2Cc1c[nH]c2ccccc12,101.1,i,i,i,i
CNc1ccc(Cl)cc1C(=O)NC1CC(C)CC(C)(C)C1 (configuration not stated),i,i,i,i,2.6
CC1CN(c2ccc(NS(=O)(=O)c3ccccc3)cc2C(=O)O)CC(C)O1 (configuration not stated),84,i,i,i,i
CCOc1ccc(-n2c(=O)c3cc4c(=O)n(-c5ccc(OCC)cc5)c(=O)c4cc3c2=O)cc1,i,i,i,i,i
COc1cc(/C=N\n2c(C)n[nH]c2=S)cc(OC)c1OC,i,101,i,i,i
N=C(N)SCc1csc2ccccc12,i,i,i,i,2.4
N#Cc1ccc(-c2c(NC(=O)NS(=O)(=O)c3ccccc3Cl)oc(-c3ccco3)c2C#N)cc1,i,i,i,i,i
Cn1c(CC2Sc3ccccc3NC2=O)nnc1SCC(=O)Nc1cccc(C(F)(F)F)c1 (configuration not stated),i,93,i,i,i
COC(=O)c1sccc1OCc1nnc(-c2ccc(OC)cc2)o1,i,i,i,i,i
CC(=O)OC(C(=O)O)C(OC(C)=O)C(=O)Nc1ccc(Cl)cc1 (configuration not stated),i,i,i,i,i
SMILES,Nox1 inhibitor,luminol inh ctr,PME-1 Maybr inh,KOR antag MB,NOTCH agonist
O=S(=O)(Nc1ccc(N2CCN(c3ccc(C(F)(F)F)cn3)CC2)nc1)c1cccc(Cl)c1,i,i,i,i,i
O=[N+]([O-])c1cc(C(F)(F)F)ccc1Oc1ccc2nonc2c1,i,i,i,i,i
OC(CSc1nc2cccnc2s1)C(F)(F)F (configuration not stated),i,i,i,i,i
CC(=O)c1ccc(NCN2C(=O)/C(=C\N(C)C)NC2=S)cc1,100,i,i,i,i
NNC(=O)CSc1nc2cccnc2s1,76,i,i,i,i
COc1c(C(=O)NCc2ccc(Cl)cc2)csc1Cl,i,i,i,i,i
CCC(=O)N1c2cc(Cl)ccc2-n2c(nn(C(=O)CC)c2=O)N1C(=O)CC,88,i,i,i,i
S=C(NCc1cccnc1)NNC(=S)NNc1ccccc1,i,i,i,i,i
NC(=O)c1cccc(CSCc2csc3ccccc23)c1,i,i,i,i,i
NC(=O)c1cc2c(c([N+](=O)[O-])c1)-c1c(cc(C(N)=O)cc1[N+](=O)[O-])C2=O,i,i,38,i,i
COc1c(NC(=O)N2CCCCC2)csc1Cl,i,i,i,i,i
Cc1cc(/C=N\NC(N)=S)c2c(C)ccc(C(C)C)cc1-2,i,i,i,i,i
COC(=O)c1sccc1NS(=O)(=O)c1ccc(C(=O)OC)n1C,i,i,i,i,i
COC(=O)C1=C(C)NC2=C(C(=O)CC(C)(C)C2)C1c1cn[nH]c1-c1ccccc1 (configuration not stated),i,i,i,i,i
CC1CN(c2ccc(NC(=O)c3ccco3)cc2C(=O)O)CC(C)O1 (configuration not stated),i,i,i,i,i
CN1CCN(c2ccc(NS(=O)(=O)c3cccc(C(F)(F)F)c3)cc2)CC1,93.7,i,i,i,i
